# Experimental data published in the supplement of paper PMC8728848.
# Only a selection was taken, and the strongest signals are over-represented in it overall.
# B1: CBP21 (Serratia marcescens), O83009 (protein)
# chain: MNKTSRTLLSLGLLSAAMFGVSQQANAHGYVESPASRAYQCKLQLNTQCGSVQAEPQSVEGLKGFPQAGPADGHIASADKSTFFELDQQTPTRWNKLNLKTGPNSFTWKLTARHSTTSWRYFITKPNWDASQPLTRASFDLTPFCQFNDGGAIPAAQVTHQCNIPADRSGSHVILAVWDIADTANAFYQAIDVNLSK
# Experiments:
# Experiment in all cases: glycan array binding signal (z-score within array); higher = stronger binding
# Conditions in all cases: glycan notation: IUPAC condensed, linker removed; mutation: Y54A
# [1] = target: Neu5Ac(a2-3)Gal(b1-3)GlcNAc(b1-2)Man(a1-3)[Neu5Ac(a2-3)Gal(b1-3)GlcNAc(b1-2)Man(a1-6)]Man(b1-4)GlcNAc(b1-4)GlcNAc
# Method in brief: (§1)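 Columns mapping to the same glycan were averaged after glycan names were converted to IUPAC-condensed notation. The data come from 3228 arrays in the Consortium for Functional Glycomics database, limited to those with an available protein sequence. Binding is reported as a within-array Z-score averaged across arrays of one protein sequence and across linkers.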
# [2] = target: Neu5Ac(a2-3)Gal(b1-3)GlcNAc(b1-2)[Neu5Ac(a2-3)Gal(b1-3)GlcNAc(b1-4)]Man(a1-6)[Neu5Ac(a2-3)Gal(b1-3)GlcNAc(b1-2)Man(a1-3)]Man(b1-4)GlcNAc(b1-4)GlcNAc
# Method in brief: as §1
# [3] = target: Neu5Ac(a2-3)Gal(b1-3)GlcNAc6S
# Method in brief: as §1
# [4] = target: Neu5Ac(a2-3)Gal(b1-3)[Neu5Ac(a2-6)]GalNAc
# Method in brief: as §1
# [5] = target: Neu5Ac(a2-3)Gal(b1-4)GlcNAc(b1-2)Man(a1-3)[Neu5Ac(a2-3)Gal(b1-4)GlcNAc(b1-2)Man(a1-6)]Man(b1-4)GlcNAc(b1-4)GlcNAc
# Method in brief: as §1
# [6] = target: Neu5Ac(a2-3)Gal(b1-4)GlcNAc(b1-3)GalNAc
# Method in brief: as §1
# [7] = target: Neu5Ac(a2-3)Gal(b1-4)[Fuc(a1-3)]GlcNAc(b1-3)GalNAc
# Method in brief: as §1
# [8] = target: Neu5Ac(a2-3)Gal6S(b1-4)GlcNAc
# Method in brief: as §1
# [9] = target: Neu5Ac(a2-6)Gal(b1-4)Glc
# Method in brief: as §1
# [10] = target: Neu5Ac(a2-6)Gal(b1-4)GlcNAc(b1-2)Man(a1-3)[GlcNAc(b1-4)][Neu5Ac(a2-6)Gal(b1-4)GlcNAc(b1-2)Man(a1-6)]Man(b1-4)GlcNAc(b1-4)GlcNAc
# Method in brief: as §1
# [11] = target: Neu5Ac(a2-6)Gal(b1-4)GlcNAc(b1-2)[Neu5Ac(a2-6)Gal(b1-4)GlcNAc(b1-4)]Man(a1-3)[GlcNAc(b1-4)][Neu5Ac(a2-6)Gal(b1-4)GlcNAc(b1-2)[Neu5Ac(a2-6)Gal(b1-4)GlcNAc(b1-6)]Man(a1-6)]Man(b1-4)GlcNAc(b1-4)GlcNAc
# Method in brief: as §1
# [12] = target: Neu5Ac(a2-6)Gal(b1-4)GlcNAc(b1-3)Gal(b1-4)GlcNAc(b1-3)Gal(b1-4)GlcNAc
# Method in brief: as §1
# [13] = target: Neu5Ac(a2-6)Gal(b1-4)GlcNAc(b1-3)Gal(b1-4)[Fuc(a1-3)]GlcNAc(b1-3)Gal(b1-4)[Fuc(a1-3)]GlcNAc
# Method in brief: as §1
# [14] = target: Neu5Ac(a2-6)Gal(b1-4)GlcNAc(b1-6)[Gal(b1-3)]GalNAc
# Method in brief: as §1
# [15] = target: Neu5Ac(a2-6)Gal(b1-4)GlcNAc6S
# Method in brief: as §1
# [16] = target: Neu5Ac(a2-8)Neu5Ac(a2-8)Neu5Ac(a2-3)Gal(b1-4)Glc
# Method in brief: as §1
# [17] = target: Neu5Ac(a2-8)Neu5Gc(a2-3)Gal(b1-4)GlcNAc
# Method in brief: as §1
# [18] = target: Neu5Ac(b2-6)GalNAc
# Method in brief: as §1
# [19] = target: Neu5Gc(a2-3)Gal(b1-4)GlcNAc(b1-3)Gal(b1-4)GlcNAc(b1-2)Man(a1-3)[Neu5Gc(a2-3)Gal(b1-4)GlcNAc(b1-3)Gal(b1-4)GlcNAc(b1-2)Man(a1-6)]Man(b1-4)GlcNAc(b1-4)GlcNAc
# Method in brief: as §1
# [20] = target: Neu5Gc(b2-6)Gal(b1-4)GlcNAc
# Method in brief: as §1
binder,measurement,setting,value
B1,glycan array binding signal (z-score),[1],-0.307
same,glycan array binding signal (z-score),[2],5.4
same,glycan array binding signal (z-score),[3],-0.121
same,glycan array binding signal (z-score),[4],3.97
same,glycan array binding signal (z-score),[5],-0.458
same,glycan array binding signal (z-score),[6],3.83
same,glycan array binding signal (z-score),[7],0.503
same,glycan array binding signal (z-score),[8],4.07
same,glycan array binding signal (z-score),[9],-0.381
same,glycan array binding signal (z-score),[10],-0.098
same,glycan array binding signal (z-score),[11],0.142
same,glycan array binding signal (z-score),[12],-0.314
same,glycan array binding signal (z-score),[13],4.6
same,glycan array binding signal (z-score),[14],0.13
same,glycan array binding signal (z-score),[15],3.37
same,glycan array binding signal (z-score),[16],0.027
same,glycan array binding signal (z-score),[17],-0.455
same,glycan array binding signal (z-score),[18],-0.919
same,glycan array binding signal (z-score),[19],2.24
same,glycan array binding signal (z-score),[20],-0.206
